Assay results: PubChem BioAssay (EPA / NIEHS)
Activity calls are given as the source filed them. The calls were made as follows: active = hit-call score of the fitted dose curve at least 0.9, where 1 is the maximum; inactive = score below 0.9.

Key:
Conditions in all cases: mRNA level, 48 h; actives raise or lower the signal
[1] = read-out: Tumor necrosis factor receptor superfamily member 6 (Homo sapiens) (UniProt P25445); assay: LTEA_HepaRG_FAS: Life Technologies and Expression Analysis (LTEA) Assay for Fas cell surface death receptor (FAS) using HepaRG (AID 2283447)
In short: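 Differentiated human HepaRG cells, pre-cultured 48 h, were exposed in duplicate for 48 h to 8-point half-log concentrations (top 100 uM, 0.5% DMSO) in serum-free induction medium; FAS mRNA measured by qRT-PCR, normalized to ACTB/GAPDH/POLR2A, bidirectional fit versus DMSO.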

[2] = read-out: Fatty acid synthase (Homo sapiens) (UniProt P49327); assay: LTEA_HepaRG_FASN: Life Technologies and Expression Analysis (LTEA) Assay for Fatty Acid Synthase (FASN) using HepaRG (AID 2283448)
In short: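 In human HepaRG cultures, 48 h chemical exposure (up to 100 uM, 0.5% DMSO) preceded TaqMan qRT-PCR of FASN.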

[3] = read-out: Cyclin Dependent Kinase Inhibitor 1A (CDKN1A), CDKN1A (gene 1026); assay: LTEA_HepaRG_CDKN1A: Life Technologies and Expression Analysis (LTEA) Assay for Cyclin Dependent Kinase Inhibitor 1A (CDKN1A) using HepaRG (AID 2283450)
In short: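 Cryopreserved HepaRG cells were plated and cultured 48 h, then switched to serum-free induction medium. Chemicals (eight half-log concentrations, top 100 uM, 0.5% DMSO) were applied for 48 h. Lysates underwent qRT-PCR for CDKN1A with housekeeping normalization.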

[4] = read-out: catalase (CAT), CAT (gene 847); assay: LTEA_HepaRG_CAT: Life Technologies and Expression Analysis (LTEA) Assay for catalase (CAT) using HepaRG (AID 2283452);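 as to AC50: TaqMan qRT-PCR signal normalized to ACTB GAPDH and POLR2A housekeeping genes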
In short: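 Differentiated HepaRG cells in serum-free induction medium were dosed 48 h in duplicate, eight half-log concentrations from 100 uM in 0.5% DMSO. Transcript measured by TaqMan qRT-PCR, normalised to ACTB/GAPDH/POLR2A, fitted bidirectionally against DMSO.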

[5] = read-out: CFLAR gene, CFLAR (gene 8837); assay: LTEA_HepaRG_CFLAR: Life Technologies and Expression Analysis (LTEA) Assay for CFLAR gene using HepaRG (AID 2283455)
In short: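 Gain- or loss-of-signal changes in CFLAR transcript were fitted bidirectionally relative to 0.5% DMSO. Cells (HepaRG, duplicate wells) were dosed for 48 h across eight half-log concentrations topping at 100 uM; quantitation by TaqMan qRT-PCR.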

[6] = read-out: Forkhead box O1 (FOXO1), FOXO1 (gene 2308); assay: LTEA_HepaRG_FOXO1: Life Technologies and Expression Analysis (LTEA) Assay for Forkhead box O1 (FOXO1) using HepaRG (AID 2283456)
In short: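 Using one lot of HepaRG hepatic cells kept in 0.5% DMSO, the team applied test chemicals in duplicate, half-log dilutions from 100 uM, for 48 h. Expression, normalised to ACTB/GAPDH/POLR2A, was compared with vehicle in either direction.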

[7] = read-out: growth arrest and DNA damage 45 (GADD45A), GADD45A (gene 1647); assay: LTEA_HepaRG_GADD45A: Life Technologies and Expression Analysis (LTEA) Assay for growth arrest and DNA damage 45 (GADD45A) using HepaRG (AID 2283458)
In short: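 Eight-point concentration-response in HepaRG cells: 48 h chemical exposure, 0.5% DMSO vehicle, top dose 100 uM. Normalized qRT-PCR mRNA readout with bidirectional fitting relative to DMSO.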

[8] = read-out: Forkhead box O3 (FOXO3), FOXO3 (gene 2309); assay: LTEA_HepaRG_FOXO3: Life Technologies and Expression Analysis (LTEA) Assay for Forkhead box O3 (FOXO3) using HepaRG (AID 2283459)
In short: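 Gene-expression endpoint: FOXO3 transcript level by qRT-PCR in HepaRG cultures treated 48 h with chemicals up to 100 uM (half-log, 0.5% DMSO vehicle).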

[9] = read-out: ABC Transporter (ABCB1), ABCB1 (gene 5243); assay: LTEA_HepaRG_ABCB1: Life Technologies and Expression Analysis (LTEA) Assay for ABC Transporter (ABCB1) using HepaRG (AID 2283460)
In short: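 Human liver HepaRG line treated 48 h with up to 100 uM compound (eight half-log points, 0.5% DMSO); ABCB1 mRNA change fitted bidirectionally against DMSO controls.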

[10] = read-out: growth arrest and DNA damage 45 (GADD45B), GADD45B (gene 4616); assay: LTEA_HepaRG_GADD45B: Life Technologies and Expression Analysis (LTEA) Assay for growth arrest and DNA damage 45 (GADD45B) using HepaRG (AID 2283461)
In short: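 Values are bidirectional concentration-response fits against 0.5% DMSO controls. Underlying data: qRT-PCR mRNA levels in human HepaRG liver cells treated 48 h in serum-free induction medium, eight concentrations topping at 100 uM.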

[11] = read-out: ABC Transporter (ABCC3), ABCC3 (gene 8714); assay: LTEA_HepaRG_ABCC3: Life Technologies and Expression Analysis (LTEA) Assay for ABC Transporter (ABCC3) using HepaRG (AID 2283462)
In short: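 Differentiated HepaRG liver cells receive test chemicals at eight concentrations (max 100 uM) for 48 h. Expression of ABCC3 is quantified by qRT-PCR against ACTB, GAPDH and POLR2A, and activity is fitted in both directions against the DMSO control.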

[12] = read-out: ABC Transporter (ABCB11), ABCB11 (gene 8647); assay: LTEA_HepaRG_ABCB11: Life Technologies and Expression Analysis (LTEA) Assay for ABC Transporter (ABCB11) using HepaRG (AID 2283463)
In short: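 Using HepaRG cultures held in 0.5% DMSO, chemicals were tested at half-log dilutions from 100 uM for 48 h. Induction or suppression of ABCB11 mRNA, normalized to ACTB, GAPDH and POLR2A, was fitted bidirectionally against vehicle.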

[13] = read-out: ABC Transporter (ABCC2), ABCC2 (gene 1244); assay: LTEA_HepaRG_ABCC2: Life Technologies and Expression Analysis (LTEA) Assay for ABC Transporter (ABCC2) using HepaRG (AID 2283464)
In short: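 Gene expression of ABCC2 was determined by qRT-PCR in HepaRG cells exposed 48 h to chemicals (highest 100 uM, half-log dilutions). Activity was fitted in both directions relative to 0.5% DMSO vehicle.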

[14] = read-out: Broad substrate specificity ATP-binding cassette transporter ABCG2 (Homo sapiens) (UniProt Q9UNQ0); assay: LTEA_HepaRG_ABCG2: Life Technologies and Expression Analysis (LTEA) Assay for ABC Transporter (ABCG2) using HepaRG (AID 2283465)
In short: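 Gene expression of ABCG2 in HepaRG liver cells is quantified by qRT-PCR following 48 h exposure across an eight-point series topping at 100 uM. Values come from bidirectional fitting relative to DMSO vehicle.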

[15] = read-out: Cyclin D2 (CCND2), CCND2 (gene 894); assay: LTEA_HepaRG_CCND2: Life Technologies and Expression Analysis (LTEA) Assay for Cyclin D2 (CCND2) using HepaRG (AID 2283449);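 also: CCND2 transcript measured by TaqMan qRT-PCR and normalised to three housekeeping genes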
In short: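 In this HepaRG study, an eight-point concentration series (max 100 uM, 0.5% DMSO) is applied for 48 h. CCND2 mRNA change is derived by qRT-PCR normalised to ACTB, GAPDH and POLR2A.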

[16] = read-out: Cyclin D1 (CCND1), CCND1 (gene 595); assay: LTEA_HepaRG_CCND1: Life Technologies and Expression Analysis (LTEA) Assay for Cyclin D1 (CCND1) using HepaRG (AID 2283451)
In short: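 Human liver HepaRG line; 48 h dosing, 8 conc. ≤100 uM, 0.5% DMSO; TaqMan qRT-PCR mRNA, 3 housekeeping genes; bidirectional curve fit vs DMSO.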

[17] = read-out: flavin-containing dimethylaniline monooxygenases 3 (FMO3), FMO3 (gene 2328); assay: LTEA_HepaRG_FMO3: Life Technologies and Expression Analysis (LTEA) Assay for flavin-containing dimethylaniline monooxygenases 3 (FMO3) using HepaRG (AID 2283453);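 as to AC50: FMO3 transcript by TaqMan qRT-PCR normalized to ACTB GAPDH and POLR2A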
In short: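 Eight-point concentration-response in serum-free HepaRG cultures (top 100 uM, 0.5% DMSO, 48 h). Read-out: FMO3 mRNA level normalized to three endogenous control genes, fitted bidirectionally versus vehicle.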

[18] = read-out: Cytochrome P450 (CYP1A1), CYP1A1 (gene 1543); assay: LTEA_HepaRG_CYP1A1: Life Technologies and Expression Analysis (LTEA) Assay for Cytochrome P450 (CYP1A1) using HepaRG (AID 2283454)
In short: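 Induction of CYP1A1 mRNA in a human hepatic cell line was measured 48 h after dosing, with 1 mM phenobarbital as induction positive control and 0.5% DMSO vehicle as baseline for bidirectional curve fitting.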

Measured: AC50

Chain of Fatty acid synthase (Homo sapiens) (P49327 whole entry, looked up): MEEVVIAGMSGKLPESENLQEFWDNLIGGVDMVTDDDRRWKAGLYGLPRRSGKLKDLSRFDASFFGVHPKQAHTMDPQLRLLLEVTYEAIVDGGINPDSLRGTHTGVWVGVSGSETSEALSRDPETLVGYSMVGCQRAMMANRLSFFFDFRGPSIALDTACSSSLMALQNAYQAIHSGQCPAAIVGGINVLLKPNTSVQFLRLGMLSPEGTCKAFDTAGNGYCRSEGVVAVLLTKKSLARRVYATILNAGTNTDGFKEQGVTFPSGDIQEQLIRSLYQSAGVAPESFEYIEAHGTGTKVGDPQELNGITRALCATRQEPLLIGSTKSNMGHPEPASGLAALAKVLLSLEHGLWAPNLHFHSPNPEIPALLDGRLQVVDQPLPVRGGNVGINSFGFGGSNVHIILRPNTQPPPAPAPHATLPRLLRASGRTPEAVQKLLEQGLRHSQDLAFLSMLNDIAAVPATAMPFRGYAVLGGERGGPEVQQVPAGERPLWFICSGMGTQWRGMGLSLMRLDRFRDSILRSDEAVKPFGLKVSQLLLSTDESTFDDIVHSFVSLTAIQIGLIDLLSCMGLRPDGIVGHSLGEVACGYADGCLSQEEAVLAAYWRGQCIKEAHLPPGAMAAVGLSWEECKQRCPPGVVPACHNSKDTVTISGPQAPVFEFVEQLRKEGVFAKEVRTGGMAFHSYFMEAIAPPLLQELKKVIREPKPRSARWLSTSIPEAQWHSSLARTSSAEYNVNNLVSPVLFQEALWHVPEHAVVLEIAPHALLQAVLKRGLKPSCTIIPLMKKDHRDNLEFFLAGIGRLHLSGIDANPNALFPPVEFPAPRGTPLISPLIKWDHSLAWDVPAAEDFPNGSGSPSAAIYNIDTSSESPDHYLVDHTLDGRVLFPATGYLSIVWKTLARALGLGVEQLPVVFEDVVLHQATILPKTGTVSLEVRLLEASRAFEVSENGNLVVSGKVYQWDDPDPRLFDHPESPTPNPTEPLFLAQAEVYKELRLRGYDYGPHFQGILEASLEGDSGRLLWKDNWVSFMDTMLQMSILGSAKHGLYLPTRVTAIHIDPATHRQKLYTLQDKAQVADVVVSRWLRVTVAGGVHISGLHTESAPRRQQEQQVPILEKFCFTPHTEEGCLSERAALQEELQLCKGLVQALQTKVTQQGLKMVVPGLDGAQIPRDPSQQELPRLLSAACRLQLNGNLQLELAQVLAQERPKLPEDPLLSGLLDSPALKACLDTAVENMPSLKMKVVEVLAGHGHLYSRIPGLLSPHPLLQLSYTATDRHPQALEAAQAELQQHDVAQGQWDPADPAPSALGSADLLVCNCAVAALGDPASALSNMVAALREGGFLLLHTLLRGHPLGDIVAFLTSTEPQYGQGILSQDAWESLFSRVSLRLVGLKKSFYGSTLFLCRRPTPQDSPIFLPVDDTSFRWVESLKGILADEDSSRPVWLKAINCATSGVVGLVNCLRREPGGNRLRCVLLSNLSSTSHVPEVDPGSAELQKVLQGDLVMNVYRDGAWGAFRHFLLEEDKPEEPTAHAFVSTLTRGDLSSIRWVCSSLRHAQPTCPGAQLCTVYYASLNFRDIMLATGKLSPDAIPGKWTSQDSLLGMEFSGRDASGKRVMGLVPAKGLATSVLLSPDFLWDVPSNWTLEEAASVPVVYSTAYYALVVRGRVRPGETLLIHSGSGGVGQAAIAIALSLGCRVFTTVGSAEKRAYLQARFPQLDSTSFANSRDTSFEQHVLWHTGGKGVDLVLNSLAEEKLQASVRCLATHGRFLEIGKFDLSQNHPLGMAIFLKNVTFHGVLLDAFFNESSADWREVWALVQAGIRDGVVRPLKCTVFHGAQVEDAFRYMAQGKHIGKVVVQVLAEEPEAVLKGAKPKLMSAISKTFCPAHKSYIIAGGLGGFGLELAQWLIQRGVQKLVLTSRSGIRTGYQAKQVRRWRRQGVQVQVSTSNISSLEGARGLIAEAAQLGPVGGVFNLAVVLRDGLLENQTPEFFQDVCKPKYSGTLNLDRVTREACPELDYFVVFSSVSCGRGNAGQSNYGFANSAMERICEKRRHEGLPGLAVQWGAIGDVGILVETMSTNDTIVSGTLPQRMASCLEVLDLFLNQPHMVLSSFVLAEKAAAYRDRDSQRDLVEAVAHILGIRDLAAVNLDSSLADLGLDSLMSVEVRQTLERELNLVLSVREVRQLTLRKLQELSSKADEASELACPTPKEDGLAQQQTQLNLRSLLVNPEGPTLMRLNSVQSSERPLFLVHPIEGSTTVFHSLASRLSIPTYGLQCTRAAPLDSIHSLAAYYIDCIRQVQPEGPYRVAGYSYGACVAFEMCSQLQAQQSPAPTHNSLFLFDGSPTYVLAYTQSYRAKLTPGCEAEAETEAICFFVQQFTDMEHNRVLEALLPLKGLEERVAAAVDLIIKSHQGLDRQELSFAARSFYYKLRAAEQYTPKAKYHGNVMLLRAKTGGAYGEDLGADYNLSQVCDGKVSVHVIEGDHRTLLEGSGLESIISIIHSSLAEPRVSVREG
Chain of Broad substrate specificity ATP-binding cassette transporter ABCG2 (Homo sapiens) (Q9UNQ0 whole entry, looked up): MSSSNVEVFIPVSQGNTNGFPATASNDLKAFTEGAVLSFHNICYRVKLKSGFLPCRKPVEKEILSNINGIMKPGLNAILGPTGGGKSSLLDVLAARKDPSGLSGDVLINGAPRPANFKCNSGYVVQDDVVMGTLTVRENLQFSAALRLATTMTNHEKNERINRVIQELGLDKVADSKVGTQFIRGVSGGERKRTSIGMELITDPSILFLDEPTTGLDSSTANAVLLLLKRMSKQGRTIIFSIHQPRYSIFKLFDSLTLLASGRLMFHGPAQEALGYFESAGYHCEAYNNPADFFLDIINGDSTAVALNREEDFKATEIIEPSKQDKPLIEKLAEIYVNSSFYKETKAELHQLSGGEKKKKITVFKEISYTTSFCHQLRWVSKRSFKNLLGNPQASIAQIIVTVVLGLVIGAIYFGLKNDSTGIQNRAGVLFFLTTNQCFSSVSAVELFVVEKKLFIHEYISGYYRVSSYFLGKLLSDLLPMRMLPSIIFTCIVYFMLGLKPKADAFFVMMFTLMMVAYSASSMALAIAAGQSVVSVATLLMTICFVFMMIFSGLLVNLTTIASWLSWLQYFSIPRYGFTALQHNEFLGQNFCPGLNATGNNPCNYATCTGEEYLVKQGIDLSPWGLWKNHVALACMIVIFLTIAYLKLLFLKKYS

O=C(O)c1ccccc1-n1cc(C(=O)O)c(=O)c2cc(Nc3c(F)cc(F)cc3Cl)c(Cl)cc21
inactive: [1] | [2] | [3] | [4] | [5] | [6] | [8] | [10] | [11] | [12] | [14]
active: [7] 0.00848 µM | [9] 15.5 µM | [13] 10.6 µM

CN(C[C@@H](CC[N+]12CCC(C3CCCCC3)(CC1)CC2)c1ccc(Cl)c(Cl)c1)C(=O)c1cc(C(F)(F)F)cc(C(F)(F)F)c1
active: [1] 93.8 µM | [2] 13 µM | [4] 17.5 µM | [5] 50 µM | [6] 35.9 µM | [7] 0.171 µM | [8] 30.6 µM | [9] 74.2 µM | [12] 14.5 µM | [13] 63.3 µM
inactive: [15] | [3] | [10] | [11] | [14]

CC(C)(O)c1ccc(CNC(=O)c2cccnc2Oc2ccc3nonc3c2)cc1
active: [9] 50 µM | [13] 50 µM
inactive: [1] | [2] | [15] | [3] | [16] | [4] | [5] | [6] | [7] | [8] | [10] | [11] | [12] | [14]

CC[C@@H]1C[C@H](N(Cc2cc(C(F)(F)F)cc(C(F)(F)F)c2)C(C)=O)c2cc(C(F)(F)F)ccc2N1C(=O)OC(C)C
active: [9] 0.429 µM | [13] 0.737 µM
inactive: [1] | [2] | [15] | [3] | [4] | [5] | [6] | [7] | [8] | [11] | [12] | [14]

CCCCCc1ccc(N)cc1
inactive: [1] | [2] | [15] | [3] | [16] | [4] | [5] | [6] | [7] | [8] | [9] | [10] | [11] | [12] | [13] | [14]

O=C=NCCCCCCN=C=O
inactive: [1] | [2] | [15] | [3] | [4] | [17] | [5] | [6] | [7] | [8] | [9] | [10] | [11] | [12] | [13] | [14]

CCO[Si](CCCNC(N)=O)(OCC)OCC
active: [18] 50 µM
inactive: [1] | [15] | [3] | [4] | [17] | [5] | [6] | [7] | [8] | [9] | [11] | [12] | [13] | [14]

CCCC(=O)OCCC(C)C
inactive: [1] | [2] | [3] | [16] | [4] | [17] | [5] | [6] | [7] | [8] | [9] | [10] | [11] | [12] | [13] | [14]
active: [18] 68.2 µM

CCCCCCCCCCCCO
inactive: [1] | [2] | [15] | [3] | [4] | [17] | [5] | [6] | [7] | [8] | [9] | [11] | [12] | [13] | [14]

CC[C@H](NC(=O)c1cc(F)ccc1NS(=O)(=O)c1cccc2cccnc12)c1ccccc1
active: [4] 59.2 µM | [17] 34 µM | [9] 1.34 µM | [12] 47.8 µM | [13] 11.7 µM
inactive: [1] | [2] | [15] | [3] | [5] | [6] | [7] | [8] | [10] | [11] | [14]

Cc1ncc(CO)c(CO)c1O
inactive: [1] | [2] | [15] | [3] | [4] | [5] | [6] | [8] | [9] | [10] | [11] | [12] | [14]
